PubChem BioAssay (NCATS)
Records with an inconclusive call do not appear. A call without a number means that no potency is given here. Activity calls are given as the source filed them. The call rests on the fitted dose curve; in most records, active means well fitted cell-killing curve with a large enough effect; inconclusive means small, poorly fitted or top-dose-only effect, or effect the other way; inactive means flat fitted curve, though single readings scatter.

How the values were obtained:
Test in all cases: Primary qHTS to identify gynecologic anti-cancer compounds using libraries of approved drugs and bioactive compounds (AID 1345084); further: nearly all actives have a fitted effect of over 55% in size
Settings in all cases: Gynecologic cancer cell panel viability, ATPlite luminescence, 48 h; series mostly up to 57.5 µM
[1] = tested on: SKOV3
Outline: (§1)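 Measured: luminescence after ATPlite addition (15 min, RT). Exposure: 48 h, 37 C, 5% CO2.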

[2] = tested on: Tov-21-G
Outline: as §1

[3] = tested on: Tov112D
Outline: as §1
Potency means the concentration at half of the fitted maximal effect.

SMILES	Potency [1]	Potency [2]	Potency [3]
O=S(=O)(Nc1cc(Cl)c(Oc2cnc3ccccc3c2)c(Cl)c1)c1ccc(Cl)cc1Cl	inactive	inactive	inactive
Cc1ccc(C)c(NS(=O)(=O)c2cc(C(=O)Nc3ccccc3-c3ccccc3)ccc2C)c1	inactive	inactive	inactive
COc1ccc(Cl)c(Nc2ncnc3cc(OCC4CCN(C)CC4)c(OC)cc23)c1	3.55 µM (active)	3.16 µM (active)	inactive
O=C(NCC1(c2nc(-c3ccccc3)cs2)CCOCC1)c1cccc(-c2noc(C(F)(F)F)n2)c1	inactive	inactive	inactive
COc1c(F)cccc1C(=O)N1C[C@@H](C)CC[C@H]1CNc1ccc(Br)cn1	inactive	inactive	inactive
O=C([C@@H](Cc1cccc(C(F)(F)F)c1)NS(=O)(=O)c1cc(F)c2c(c1)CCNC2)N1CCCC1	inactive	inactive	inactive
COC(=O)c1ccc2c(c1)[nH]c1ncnc(NCCCN3CCCCC3)c12	inactive	inactive	inactive
CCC(C)/C=C(C)/C=C/C1=CC2=C(Cl)C(=O)C(C)(OC(C)=O)C(=O)C2(O)C(OC)O1 (stereo not given)	inactive	inactive	inactive
CCc1c(Cl)c(O)c(Cl)c(O)c1C(=O)O[C@H]1[C@H](O)[C@H](OC)[C@H](OC/C2=C\C=C\C[C@H](O)/C(C)=C\[C@H](CC)[C@@H](O[C@@H]3OC(C)(C)[C@@H](OC(=O)C(C)C)[C@H](O)[C@@H]3O)/C(C)=C/C(C)=C/C[C@@H]([C@@H](C)O)OC2=O)O[C@@H]1C	inactive	inactive	inactive
COc1cc(C(=O)O)ccc1NC(=O)C1NC(CC(C)(C)C)C(C#N)(c2ccc(Cl)cc2F)C1c1cccc(Cl)c1F (stereo not given)	inactive	inactive	inactive
